Data as given in PubChem BioAssay (NCI).
The panel holds about 79,000 compounds, 15% with a hit somewhere; the sample as a whole holds those more often. Rule as the data show it: active = growth inhibition above about 70%; inactive = the rest.

What was measured:
[1] = NCI Yeast Anticancer Drug Screen. Data for the rad50 strain (AID 155);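 also: 0% = growth of vehicle-only cultures of the same strain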; settings: S. cerevisiae rad50 strain growth inhibition; at 50.0 µM; stronger effect = higher value
Procedure, shortened: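 Growth of the mutant yeast was measured after compound exposure and referenced to vehicle-treated cultures.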

[2] = NCI Yeast Anticancer Drug Screen. Data for the mec2-1 strain (AID 157); settings: S. cerevisiae mec2-1 strain, at 50.0 µM, stronger effect = higher value
Procedure, shortened: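 Vehicle-treated cultures served as reference for growth inhibition of compound-exposed mec2-1 yeast.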

[3] = NCI Yeast Anticancer Drug Screen. Data for the sgs1 mgt1 strain (AID 161);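 also: 0% = growth of cultures given vehicle only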; settings: S. cerevisiae sgs1 mgt1 strain, at 50.0 µM, stronger effect = higher value
Procedure, shortened: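 Genetically altered yeast, compound exposure, growth inhibition relative to vehicle.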

[4] = NCI Yeast Anticancer Drug Screen. Data for the cln2 rad14 strain (AID 165);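 also: 0% = growth equal to vehicle treated cultures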; settings: S. cerevisiae cln2 rad14 strain, at 50.0 µM, stronger effect = higher value
Procedure, shortened: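 Each compound was tested on cln2 rad14 yeast. Inhibition of growth was calculated against vehicle-exposed controls.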

[5] = NCI Yeast Anticancer Drug Screen. Data for the bub3 strain (AID 167); settings: S. cerevisiae bub3 mutant strain, at 50.0 µM, stronger effect = higher value
Procedure, shortened: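 Whole-cell yeast assay. The mutant strain was incubated with compounds, and growth inhibition was determined by comparison with vehicle-treated cells.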

[6] = NCI Yeast Anticancer Drug Screen. Data for the mlh1 rad18 strain (AID 175); settings: S. cerevisiae mlh1 rad18 strain growth inhibition; at 50.0 µM; stronger effect = higher value
Procedure, shortened: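 Vehicle-treated cultures served as the reference for growth inhibition in a yeast strain carrying DNA damage repair alterations exposed to each compound.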

Measured: growth inhibition

CCOC(=O)C(Nc1cc([N+](=O)[O-])ccc1C(=O)OC)(OC)C(=O)OCC
inactive: [1] 13.2% | [2] 15.4% | [3] 34.1% | [4] 0.95% | [5] 1.15% | [6] 27.4%

C=CCC1CCC/C1=N\O (stereo unspecified)
inactive: [1] -13.4% | [2] 10.4% | [3] 17.3% | [4] -12.2% | [5] -3.15% | [6] 3.9%

Cc1nc2cc(C)c(C)cc2[nH]1
inactive: [1] -7.55% | [2] -1% | [3] 3.75% | [4] -9.15% | [5] 8.9% | [6] 5.8%

NC(=O)N/N=C\CC(O)(C(F)(F)Cl)C(F)(F)Cl
inactive: [1] -33.9% | [2] -29.2% | [3] -15.6% | [4] -1.5% | [5] 3.2% | [6] -3.1%

CC(C)(C)C1CC/C(=N\Nc2ccc([N+](=O)[O-])cc2[N+](=O)[O-])C(Cc2ccccc2)C1 (stereo unspecified)
inactive: [1] 11.9% | [2] 21.1% | [3] 19.5% | [4] -26.6% | [5] 16.9% | [6] 0%

Cc1cc(S(=O)(=O)Nc2cc(N)[nH]n2)c(SCc2nc(N)nc(N(C)C)n2)cc1Cl
inactive: [1] 11.2% | [2] 8.7% | [3] -0.1% | [4] 2.7% | [5] 6.6% | [6] 8.05%

COc1ccc(Nc2nc(NNC(=O)Cc3ccccc3)nc(NNC(=O)c3ccncc3)n2)cc1
inactive: [1] 8.5% | [2] 20.1% | [3] 30.1% | [4] 19.2% | [5] 27.2% | [6] 30.4%

CCCCCCC(C)(C)NC(N)=O
inactive: [1] -9.4% | [2] 4.4% | [3] -4.5% | [4] 16.8% | [5] 3.75% | [6] -11.8%

O=C(Cl)c1cc(-c2ccc(Cl)cc2)nc2c(-c3ccccc3)cccc12
inactive: [1] -4.05% | [2] 9.15% | [3] -9.4% | [4] -38.5% | [5] -0.35% | [6] 8.5%

CN(C)CCCN(c1nc2cc(Cl)ccc2o1)c1nc2cc(Cl)ccc2o1
inactive: [1] 33.7% | [2] 17.1% | [3] 36.1% | [4] 52.9% | [5] 8.7% | [6] 48.5%

CSc1c2c(c(C)c3c1[nH]c1ccccc13)C=NCC2
inactive: [1] 10.8% | [2] 13.8% | [3] 8.6% | [4] -83.2% | [5] 14% | [6] 17.7%

COc1cc(C2(C)SCCCS2)cc(OC)c1OC
inactive: [1] -10.9% | [2] -8.1% | [3] -4.05% | [4] 0.2% | [5] 25.8% | [6] -15.3%

COc1ccc(O)c2c(=O)ccccc12
inactive: [1] 8.5% | [2] 7.15% | [3] -3% | [4] -13.8% | [5] 5.4% | [6] 5.55%

CN1CCN(C(=S)C(O)(c2ccccc2)c2ccccc2)CC1
inactive: [1] 1.75% | [2] -1.85% | [3] -2.35% | [4] 1.45% | [5] 16.1% | [6] -8.6%

C=C(c1nc2ccc(Cl)cc2[nH]c1=O)C(O)c1ccc(C(O)C(=O)c2nc3ccc(Cl)cc3[nH]c2=O)cc1 (stereo unspecified)
inactive: [1] 5.85% | [2] 4.55% | [3] -15.6% | [4] -68.8% | [5] -1.4% | [6] 9.05%

C=C1SC(=Nc2ccc(Cl)cc2)N(c2nc(Cl)nc(Cl)n2)C12CCCCC2
inactive: [1] -16.4% | [2] -21.1% | [3] 19.4% | [4] 14% | [5] 10.2% | [6] 20.6%

CCC(C)C(NN)C(=O)O (stereo unspecified)
inactive: [1] 0.7% | [2] -5.55% | [3] -22.4% | [4] -24.6% | [5] 0% | [6] -37.3%

Cc1ccc(S(=O)(=O)OCC23CCC(CC2)CC3)cc1
inactive: [1] -30% | [2] -9.85% | [3] -26.2% | [4] -3.5% | [5] 39.6% | [6] -1.2%

CC1=Nc2ccccc2S/C1=C(/C)NN
inactive: [1] 21.4% | [2] 8.55% | [3] 0.2% | [4] 15.6% | [5] 1.8% | [6] 0.9%

CCCCCCCCCCCCCCCCn1cnc2c(=S)nc[nH]c21
inactive: [1] -22.1% | [2] -5.25% | [3] -19.1% | [4] -4.75% | [5] 0.5% | [6] -6.9%

CC(O)COc1ccc(Cl)cc1Cl (stereo unspecified)
inactive: [1] 27.1% | [2] -10.2% | [3] 45.6% | [4] 9.6% | [5] 8.35% | [6] 26.6%

CSc1ccc(NC(=O)c2ccc(C(=O)Nc3ccc(SC)cc3)cc2)cc1
inactive: [1] -17.5% | [2] -10.7% | [3] -12.6% | [4] -14.9% | [5] -1.95% | [6] -26.7%

Cc1nn(C)c(=O)c2nn(-c3ccccc3)c(C)c12
inactive: [1] 19.6% | [2] 3.4% | [3] 14.8% | [4] 14.3% | [5] 20.8% | [6] 1.25%

NC(=O)COc1ncc(Cl)cc1Cl
inactive: [1] 4.05% | [2] -6.45% | [3] 3.15% | [4] -19.4% | [5] 4.4% | [6] 3.35%

Cc1ccc(NC(=O)/C(CC(=O)c2sc(Nc3ccccc3Cl)nc2C)=N\Nc2ccc([N+](=O)[O-])cc2[N+](=O)[O-])c(C)c1
inactive: [1] -1% | [2] 17.1% | [3] 4.25% | [4] -12.1% | [5] 4.55% | [6] -4.25%

COc1cc(C2c3c(cc(OC)c(O)c3OC)C=C(C(=O)O)C2CO)cc(OC)c1O (stereo unspecified)
inactive: [1] 9.05% | [2] 5.35% | [3] -2.95% | [4] 24.3% | [5] -2.1% | [6] 14.3%

OC(CI)C1OCOC2COCOC21 (stereo unspecified)
inactive: [1] -3.2% | [2] 4.5% | [3] 13.1% | [4] -4% | [5] 16.1% | [6] -3.75%

Cc1nc(N)c(N2CCN(CN)CC2)c(=O)[nH]1
inactive: [1] -35.2% | [2] 7.1% | [3] -5.85% | [4] 21.6% | [5] 25.9% | [6] -38%

CC1OCOC1C1OCOCC1OC(=O)c1ccccc1 (stereo unspecified)
inactive: [1] -5.6% | [2] -5.5% | [3] -15.2% | [4] -14.8% | [5] 25.2% | [6] -5%

O=C(O)/C=C/C(=O)Nc1cc2c(cc1Br)-c1ccccc1C2O (stereo unspecified)
inactive: [1] -2.75% | [2] 12.5% | [3] 14.3% | [4] 14.1% | [5] 1.25% | [6] 34%

CCOC1Oc2ccccc2-c2nc(C)c(C#N)cc21 (stereo unspecified)
inactive: [1] 1.65% | [2] 7.75% | [3] 15.9% | [4] -66.5% | [5] 15.8% | [6] 12.4%

COc1ccc(/C(Cl)=C(\C=O)c2ccc(Cl)c(Cl)c2)cc1OC
inactive: [1] 28.1% | [2] 11.2% | [3] 27.5% | [4] -34.6% | [5] 0.7% | [6] 43.1%

Cc1ccc(S(=O)(=O)NC(CCC(=O)NN)C(=O)NN)cc1 (stereo unspecified)
inactive: [1] 9.55% | [2] 7.2% | [3] -15.2% | [4] 5.95% | [5] -1.8% | [6] -43.4%

CCCCc1c[nH]c(=O)[nH]c1=O
inactive: [1] 4.55% | [2] 5.05% | [3] -8.4% | [4] -34.6% | [5] -12.6% | [6] 5.7%

Cc1cnc(C)c(C(O)c2ccccc2)n1 (stereo unspecified)
inactive: [1] -5.9% | [2] -10.3% | [3] -3.7% | [4] -17.9% | [5] -9.3% | [6] -3.65%

CCC1(c2ccccc2)CCCC/C1=N/NC(N)=O (stereo unspecified)
inactive: [1] 2.55% | [2] -16.6% | [3] -0.8% | [4] 2.2% | [5] -6.05% | [6] -8.7%

O=C(O)CCCCCCCCCCOc1ccc(Cl)cc1
inactive: [1] 24.2% | [2] -7.9% | [3] 10.1% | [4] -3.45% | [5] 11% | [6] -33.6%

O=C1OC(=O)C2C1N=NC2(c1ccccc1)c1ccccc1 (stereo unspecified)
inactive: [1] 47.3% | [2] 26% | [3] 22.1% | [4] -19.3% | [5] -1.15% | [6] 39.8%

O=C1CC2(CCCC2)CC(=O)N1
inactive: [1] -11.2% | [2] -11.4% | [3] -15.6% | [4] -29.4% | [5] 6.4% | [6] -8.1%

CC[Si](/C=C(/C)C(C)(C)C)(CC)CC
inactive: [1] 0.9% | [2] -21.9% | [3] -7.05% | [4] -34.1% | [5] -8.05% | [6] -5.1%

O=C1CCCc2c(O)ccc(O)c21
inactive: [1] 5.2% | [2] 2.8% | [3] -2.6% | [4] 11.4% | [5] 8.15% | [6] 28.4%
